# Only some compounds are listed: those with a hit (about 1.8% of all), similar ones and a draw of the others.
# p53ts 39C tox = qHTS Screen for Compounds that Selectively Target Cancer Cells with p53 Mutations: Cytotoxicity of p53ts Cells at the Nonpermissive Temperature; AID 902, 2007; hit rate 1.5% among 130,000; Potency, µM (titrated, usually from 46.1 µM), without a hit: at the highest dose activity change, negative = cell killing, usual class: cytotoxic; H1299-p53A138V viability at 39C, ATP luminescence, 24 h; further: on the % scale 0 is the no-effect control and ±100 the full control effect; nearly all actives have a fitted effect of over 55% in size
# IkB signaling = IkB Signaling. ABC-DLBCL IkBa-CBG/CBR dual luciferase ratio, 4 h; response scale: scaled: untreated 0%, proteasome inhibitor 100%. Potency, µM (doses to about 57.1 µM), without a hit: at the highest dose IkBa stabilization activation. hit rate 0.04% among 110,000. AID 445, 2006; active means well fitted curve in the direction sought with a large enough effect in the signal ratio, not every such curve was filed as active; inconclusive means small, poorly fitted or top-dose-only effect, or a change in a side signal; the % refers to the signal ratio;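 further: the direction sought is a rising ratio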
#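 In this assay, an IκBα–CBG68 fusion accumulates when IKK-driven degradation is blocked; native CBR normalizes for cell number. OCI-Ly3 cells were treated 4 h with compound and doxycycline, then green and red light read after Chroma-Glo addition.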
# p53ts 32C tox = qHTS Screen for Compounds that Selectively Target Cancer Cells with p53 Mutations: Cytotoxicity of p53ts Cells at the Permissive Temperature | H1299-p53A138V at 32C, ATP luminescence viability, 24 h | hit rate 0.93% among 130,000 | AID 924, 2007 | Potency, µM (highest dose often 46.1 µM), for the others: top-dose activity change, negative = cytotoxicity, actives largely listed as cytotoxic;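 further: 0% = DMSO and -100% = full killing by reference compound; nearly all actives have a fitted effect of over 55% in size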
#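 Viability by ATPlite luminescence after 24 h compound treatment (up to 46 uM) at the permissive 32C. Cells are H1299 carrying p53 A138V. Scale runs from DMSO basal to 100 uM tamoxifen as full kill; AC50 from Hill fits.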
# Peg3 imprint = qHTS Assay for Compounds that Induce Erasure of Genomic Imprints. mouse ES Peg3-LacZ reporter, beta-gal luminescence, 40 h. Potency, µM (series often up to 60.7 µM), for inactives: at the top dose activity change, positive = activation, hits mostly activators. hit rate 0.02% among 110,000. AID 1948, 2009
#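 Gelatin-coated wells received 300 freshly trypsinized female ES cells with a Peg3LacZ-Neo reporter on the maternal allele, then incubated 40 hours at 37C. BetaGlo was added for 5 minutes at room temperature before a single luminescence read.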
# The depositor's hits bear a star; ? = inconclusive; . = no result shown; [ ] = remark or other dose. Unless noted, the call rests on the fitted dose curve; in most records, active means well fitted curve in the direction sought with a large enough effect; inconclusive means small, poorly fitted or top-dose-only effect, or another doubt; inactive means no such curve, though single readings can be large; an effect the other way counts as inactive or inconclusive. Potency means the concentration at half of the fitted maximal effect.
SMILES,p53ts 39C tox,IkB signaling,p53ts 32C tox,Peg3 imprint
COc1ccc2c(c1)[C@]1(C)CCC[C@](C)(CO)[C@@H]1CC2,.,2.9%[11.4 µM],.,.
Cn1cc(-c2cc3n(n2)CCC(=O)N3CCCC(=O)NCc2ccc(Cl)cc2)c2ccccc21,12.6µM*,2.3%,?,-6.9%[10.9 µM]
Cc1ccc(CNC(=O)c2ccc(Cn3c(=O)c4ccccc4n(CC(=O)Nc4ccc(C)cc4C)c3=O)cc2)cc1,?,?,-16.3%,-24.3%[10.9 µM]
Clc1cccc(-n2ncc3c(N4CCCCC4)ncnc32)c1,6.31µM*,?,3.16µM*,-40.9%[10.9 µM]
CC(=O)OCC1OC(C#CCC2CCCCC2)C=CC1OC(C)=O (stereo not given),-8.3%[9.22 µM],.,2.4%[9.22 µM],.
O=C(Nc1cccc(Cl)c1)N1CC2CCCN2c2ccccc21 (stereo not given),10µM*,2.5%,0.0%,6.4%[10.9 µM]
COc1ccc(Cn2c(-c3ccc(OC)cc3)nc3ccccc32)cc1,1.0%,.,6.8%,.
Cc1cc(C)cc(Oc2coc3cc(OCC(=O)NC4CCCCC4)ccc3c2=O)c1,24.4%,2.8%,4.0%,23.8%[10.9 µM]
Cc1nn2cc(-c3ccccc3)nc2s1,10µM*,?,10µM*,-86.2%
Cc1ccc(-c2nc(-c3ccccn3)no2)cc1Cl,2.51µM*,?,2µM*,-92.7%
COc1ccc(-c2coc3ccc(O[C@@H]4O[C@@H](COC(C)=O)[C@@H](OC(C)=O)[C@@H](OC(C)=O)[C@H]4OC(C)=O)cc3c2=O)cc1,.,4.0%[11.4 µM],.,.
CCOc1ccc(C2=C(C(=O)CC)Sc3nncn3N2C(=O)CC)cc1,?,?,11.2µM*,26.2%[10.9 µM]
Cc1ccc(C)c(Cn2nnc(C(=O)NCc3ccc(Cl)cc3Cl)c2N)c1,12.6µM*,2.3%,-10.5%,-7.5%[10.9 µM]
Cc1cccc(N2CCN(c3ncnc4c3cnn4-c3ccc(Cl)cc3)CC2C)c1 (stereo not given),15.8µM*,?,?,2.5%[10.9 µM]
Cc1ccc(NC(=O)CSc2nnc(NC(=O)NC3CCCCC3)s2)cc1,?,3.4%,-12.4%,16.8%[10.9 µM]
Cc1ccc(C(=O)NC2(C(F)(F)F)C(=O)Nc3c2c(=O)[nH]c(=O)n3CCc2ccccc2)cc1 (stereo not given),21.9%,1.8%,4.1%,-2.6%[10.9 µM]
Cc1ccc(OC(=O)CSc2nnc(-c3ccc4c(c3)OCO4)o2)cc1,-7.3%,1.6%,0.1%,-12.8%[10.9 µM]
Cn1ccnc1,7.6%,6.0%,16.5%,-0.3%
O=C(Cn1cnc2onc(-c3ccc(F)cc3)c2c1=O)Nc1ccc(F)c(Cl)c1,12.6µM*,?,-1.2%,14.3%[10.9 µM]
Cc1ccc(NC(=O)c2cc3ccccn3n2)cc1F,?,4.2%,12.6µM*,-21.6%[10.9 µM]
Cc1nc2sc(C(c3cccs3)N3CCOCC3)c(O)n2n1 (stereo not given),?,?,12.6µM*,-71.0%
COc1cccc(OCc2nc3ccccc3[nH]2)c1,?,?,15.8µM*,-86.5%
CN(Cc1ccco1)c1cc(-c2cccc(C#N)c2)ncn1,-7.4%,-0.8%[11.4 µM],2.9%,-6.8%
CCOc1ccc2nc(NC(=O)COC)sc2c1,?,8.0%,?,-68.5%
Cc1ccc(Nc2ncc(C(=O)N3CCN(c4ccc(F)cc4)CC3)c3ccccc23)cc1Cl,10.2%,?,5.7%,-11.7%[10.9 µM]
SMILES,p53ts 39C tox,IkB signaling,p53ts 32C tox,Peg3 imprint
COc1ccccc1N1CCN(C(=O)CSc2nc3ccccc3nc2Cc2ccc(F)cc2)CC1,5.9%,?,15.6%,2.0%[10.9 µM]
COC(=O)[C@H](N)Cc1ccc(Cl)cc1,8.1%,-2.6%,13.6%,.
O=C(CC1(O)C(=O)N(Cc2ccccc2)c2ccc(Br)cc21)c1ccccc1 (stereo not given),15.8µM*,?,?,-3.6%[10.9 µM]
C[C@H](NC(=O)c1ccc(Cl)c(Cl)c1)c1ccc(-c2ccccc2)cc1,9.4%[9.22 µM],3.1%[11.4 µM],13.4%[9.22 µM],-12.2%[10.9 µM]
CO[C@H]1COC(=O)C/C=C\[C@@H](C)COC(=O)[C@@H](CCSC)NC(=O)C/C=C\[C@@H]1C,12.9%[9.22 µM],.,4.1%[9.22 µM],.
COC(=O)[C@@]1(Cc2ccc(F)cc2)[C@H]2c3cc(C(=O)N(C)C)n(Cc4cc(F)c(F)c(F)c4)c3C[C@H]2CN1C(=O)c1ccccc1,4.0%,.,0.0%,-1.7%
O=C(c1ccc(Cc2nc3ccccc3[nH]2)cc1)N1CCCCC1,1.8%,.,0.5%,.
c1ccc(C(c2cccc3c2ccc2ccccc23)[C@H](c2ccccc2)c2cccc3c2ccc2ccccc23)cc1 (stereo not given in full),.,.,.,-3.5%[10.9 µM]
COc1cccc(CNC(=O)CSc2nnc(C)c3c(C)n(-c4ccccc4)nc23)c1OC,25.1µM*,?,-6.4%,11.5%[10.9 µM]
O=C(NCC1CCN(Cc2cccc(Cl)c2)CC1)Nc1cc(Cl)ccc1Cl,12.6µM*,?,?,-15.2%[10.9 µM]
COc1ccc(OC)c(S(=O)(=O)Nc2ccc(C(N)=O)cc2)c1,10.3%,2.7%,7.4%,0.4%
Cc1cccc(-n2ncc3c(N4CCCCCC4)ncnc32)c1,3.98µM*,?,?,-19.0%[10.9 µM]
O=c1cc(-c2cccc(O)c2)oc2c(O)c(O)ccc12,25.1µM*,1.9%[11.4 µM],?,-13.7%
Cc1cccc(C(=O)N2CCc3cc(CNC(=O)CCc4ccccc4)ccc32)c1,-11.3%,?,-15.2%,?
Cc1ccc(C(=O)Nc2ccc3c(c2)nc2n3CCSC2)cc1,?,?,7.94µM*,-39.2%
Clc1ccc(C2=Nn3c(nnc3-c3n[nH]c4c3CCC4)SC2)cc1Cl,12.6µM*,5.7%,47.5%,-16.2%
COc1ccc(Oc2ncc3ncc(=O)n(-c4ccc(OC)cc4)c3n2)cc1,8.3%,-0.5%[11.4 µM],14.3%,-9.4%
O=C(Nc1ccc2nc(SCCOc3ccccc3Cl)sc2c1)c1cccs1,-19.4%,?,-9.6%,-12.6%[10.9 µM]
FC(F)(F)c1cccc(N2CCN(c3nc4ccccc4n4cnnc34)CC2)c1,15.8µM*,?,-1.9%,-7.6%[10.9 µM]
CC(O)/C=C/c1ccc2ccccc2n1 (stereo not given),?,3.1%,25.1µM*,-52.6%
CCOc1ccccc1CNC(=O)c1oc2ccc3c(c2c1C)C(=O)CC(C)(C)O3,-20.1%,-1.4%,0.4%,-17.3%[10.9 µM]
Cc1cccc(N(C)C(CNS(=O)(=O)c2ccccc2)c2ccccc2)c1 (stereo not given),31.6µM*,?,23.3%,-11.9%[10.9 µM]
Brc1ccc(-c2nc(-c3ccncc3)no2)o1,0.2%,-1.0%,-5.9%,-26.7%
C=CCc1ccccc1OCCSc1nc(-c2ccc(C(C)(C)C)cc2)nc2cc(=O)[nH]n12,10µM*,-0.1%,?,-1.9%[10.9 µM]
COc1cc(NC(=O)c2c(-c3ccc(C)cc3)nnc3ccccc23)cc(OC)c1OC,-15.2%,0.2%,3.8%,11.9%[10.9 µM]
CCN(CC)CCCNC(=O)c1ccc(-n2c(=O)c(=O)[nH]c3ccccc32)cc1,9.8%,.,-2.2%,.
Cc1cccc(Nc2nc(-c3cccs3)cs2)n1,-19.6%,.,?,.
COc1cc(C(=O)Nc2ccc(OCc3cc(=O)n4cccc(C)c4n3)cc2)cc(OC)c1OC,31.6µM*,-0.2%,?,-10.2%[10.9 µM]
